Measurements taken from PubChem BioAssay (Tox21).
Results filed as inconclusive are left out. Activity calls are given as the source filed them. Unless noted, calls come from the whole dose curve; as a rule, active = well fitted curve in the direction sought with a large enough effect in the repeat runs; inconclusive = weak or mixed curves; inactive = no such curve, though single readings can be large; an effect the other way counts as inactive or inconclusive.

Legend:
[1] = target: Thyrotropin receptor (Homo sapiens) (UniProt P16473); test: qHTS assay to identify small molecule antagonists of the thyroid stimulating hormone receptor (TSHR) signaling pathway (AID 1259385; calls by dose curve; note: nearly all actives have a fitted effect of over 20% in size)
Chain of Thyrotropin receptor (Homo sapiens) (P16473 whole entry, looked up): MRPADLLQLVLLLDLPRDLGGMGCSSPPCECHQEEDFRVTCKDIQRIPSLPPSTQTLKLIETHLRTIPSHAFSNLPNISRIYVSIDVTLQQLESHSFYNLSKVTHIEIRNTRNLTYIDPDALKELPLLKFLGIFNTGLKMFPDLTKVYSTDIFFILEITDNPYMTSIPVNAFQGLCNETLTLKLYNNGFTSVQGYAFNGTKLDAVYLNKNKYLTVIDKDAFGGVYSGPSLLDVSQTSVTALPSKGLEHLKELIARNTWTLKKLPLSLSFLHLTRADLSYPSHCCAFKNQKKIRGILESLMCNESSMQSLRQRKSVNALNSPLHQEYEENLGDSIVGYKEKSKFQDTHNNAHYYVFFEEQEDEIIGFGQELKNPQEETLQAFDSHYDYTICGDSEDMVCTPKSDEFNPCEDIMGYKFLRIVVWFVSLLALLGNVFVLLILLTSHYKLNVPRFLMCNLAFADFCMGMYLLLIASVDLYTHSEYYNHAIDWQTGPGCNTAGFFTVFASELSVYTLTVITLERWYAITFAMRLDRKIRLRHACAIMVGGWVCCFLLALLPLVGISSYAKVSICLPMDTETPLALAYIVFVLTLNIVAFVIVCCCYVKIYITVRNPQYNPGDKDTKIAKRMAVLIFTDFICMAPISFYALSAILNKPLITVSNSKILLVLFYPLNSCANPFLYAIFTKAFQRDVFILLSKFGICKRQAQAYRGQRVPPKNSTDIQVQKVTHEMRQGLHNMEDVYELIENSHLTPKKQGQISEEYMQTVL
In short: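 Antagonist mode: compound-treated TSHR-expressing HEK293 cells were stimulated with 1.5 ng/mL TSH (final) in presence of Ro20-1724 for 30 min at RT. HTRF cAMP detection after 1 h; each compound tested at 15 concentrations, triplicate.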

[2] = qHTS assay to identify small molecule agonists of the estrogen receptor alpha (ER-alpha) signaling pathway in the presence of an antagonist - cell viability counter screen (AID 1259386);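 note: series mostly up to about 92 µM; cells exposed to compounds for 22 h at 37 °C before the viability read; nearly all actives have a fitted effect of over 30% in size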
In short: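 Cytotoxicity was measured in parallel with the ERE-luciferase agonist screen, in the same wells. The cells were VM7Luc4E2, which endogenously express ER-alpha, and treatment was with compounds plus 10.0nM ICI-182,780 for 22hr.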

[3] = target: Progesterone receptor (Homo sapiens) (UniProt P06401); test: qHTS assay to identify small molecule agonists of the progesterone receptor (PR) signaling pathway (AID 1346784; calls by dose curve; note: nearly all actives have a fitted effect of over 30% in size)
Chain of Progesterone receptor (Homo sapiens) (P06401 whole entry, looked up): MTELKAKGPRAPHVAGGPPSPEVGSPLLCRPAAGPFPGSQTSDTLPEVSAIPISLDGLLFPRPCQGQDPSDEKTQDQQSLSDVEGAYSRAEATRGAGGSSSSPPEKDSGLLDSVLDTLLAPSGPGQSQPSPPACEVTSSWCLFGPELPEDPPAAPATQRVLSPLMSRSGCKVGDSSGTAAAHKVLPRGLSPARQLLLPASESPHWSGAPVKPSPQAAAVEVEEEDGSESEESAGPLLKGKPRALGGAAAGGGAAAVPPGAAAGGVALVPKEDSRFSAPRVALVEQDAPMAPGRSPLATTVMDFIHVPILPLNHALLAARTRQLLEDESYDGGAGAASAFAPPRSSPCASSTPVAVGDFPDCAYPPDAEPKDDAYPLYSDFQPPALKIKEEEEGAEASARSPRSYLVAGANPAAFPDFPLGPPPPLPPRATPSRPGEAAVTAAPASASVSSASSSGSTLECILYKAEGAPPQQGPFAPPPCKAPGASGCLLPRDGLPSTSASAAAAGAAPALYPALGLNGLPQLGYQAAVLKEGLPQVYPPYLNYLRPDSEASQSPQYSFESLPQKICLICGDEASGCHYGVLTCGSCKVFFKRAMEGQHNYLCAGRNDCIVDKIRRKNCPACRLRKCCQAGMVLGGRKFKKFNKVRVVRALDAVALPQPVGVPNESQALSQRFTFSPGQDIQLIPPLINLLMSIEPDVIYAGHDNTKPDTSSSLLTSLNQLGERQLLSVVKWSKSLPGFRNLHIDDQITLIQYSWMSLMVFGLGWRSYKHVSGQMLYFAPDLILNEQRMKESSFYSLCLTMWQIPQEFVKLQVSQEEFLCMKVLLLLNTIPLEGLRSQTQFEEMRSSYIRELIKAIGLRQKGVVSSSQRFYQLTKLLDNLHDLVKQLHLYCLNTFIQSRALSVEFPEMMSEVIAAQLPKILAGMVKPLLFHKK
In short: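 PR-UAS-bla HEK 293T cells carrying a UAS-driven beta-lactamase reporter were seeded in medium with 2% charcoal-stripped FBS, preincubated 6 hr at 37C, then exposed to compounds in DMSO for 16 hr; agonism was read by LiveBLAzer B/G FRET fluorescence.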

[4] = target: Progesterone receptor (Homo sapiens) (UniProt P06401); test: qHTS assay to identify small molecule antagonists of the progesterone receptor (PR) signaling pathway (AID 1346795; active = well fitted inhibition curve with a large enough effect in the signal ratio in the repeat runs, not every such curve was filed as active; the % refers to the signal ratio)
In short: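 PR-UAS-bla HEK293T cells carrying a UAS-driven beta-lactamase reporter were plated in medium with 2% charcoal-stripped FBS and rested 6 hr at 37C. Compounds were added with 1 nM R5020 (final) for 16 hr, then FRET substrate loaded 2 hr at room temperature.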

[5] = qHTS assay to identify small molecule antagonists of the progesterone receptor (PR) signaling pathway - cell viability counter screen (AID 1346798); note: series mostly up to about 92 µM; nearly all actives have a fitted effect of over 50% in size
In short: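 PR-UAS-bla HEK293T cells in medium with 2% charcoal-stripped FBS were treated with compounds plus R5020 for 16 hr at 37C. Cell viability was then read by CellTiter-Glo luminescence after 30 min at room temperature in the same wells.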

[6] = qHTS assay to identify small molecule agonists of the progesterone receptor (PR) signaling pathway - cell viability counter screen (AID 1346799; calls by dose curve; note: nearly all actives have a fitted effect of over 45% in size)
In short: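 PR-UAS-bla HEK293T cells, 3,000 per well in medium with 2% charcoal-stripped FBS, were preincubated 6 hr at 37C, then exposed to compounds for 16 hr; viability was read as CellTiter-Glo luminescence after 30 min at room temperature.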

[7] = qHTS assay to identify small molecule antagonists of the TGF-beta/Smad signaling pathway - cell viability counter screen (AID 1346824); note: nearly all actives have a fitted effect of over 50% in size
In short: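 Cytotoxicity counter-screen run in the same wells as the beta-lactamase Smad reporter read: CellTiter-Glo luminescence after 30 min at room temperature. HEK 293T SBE-bla cells had 5 hr compound exposure at 37 C with TGF-beta1 (0.25 ng/mL stock).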

[8] = qHTS assay to identify small molecule agonists of the TGF-beta/Smad signaling pathway - cell viability counter screen (AID 1346829); note: top concentration of the series differs between compounds; nearly all actives have a fitted effect of over 45% in size
In short: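 Here the cytotoxicity of library compounds is measured in SBE-bla HEK 293T cells treated for 5 hr, using CellTiter-Glo added to wells already read for the beta-lactamase reporter.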

[9] = qHTS assay to identify small molecule agonists of the TGF-beta/Smad signaling pathway (AID 1346859; active = well fitted activation curve with a large enough effect in the signal ratio in the repeat runs, not every such curve was filed as active; the % refers to the signal ratio; note: series mostly up to about 77 µM)
In short: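 HEK 293T cells stably carrying a beta-lactamase reporter driven by the Smad binding element were seeded overnight, exposed to DMSO-dissolved compounds for 5 hr at 37 C, 5% CO2, then loaded with FRET substrate for 2 hr at room temperature.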

[10] = target: Thyrotropin-releasing hormone receptor (Homo sapiens) (UniProt P34981); test: qHTS assay to identify small molecule antagonists of the thyrotropin-releasing hormone receptor (TRHR) signaling pathway (AID 1346877; active = well fitted inhibition curve with a large enough effect in the repeat runs, not every such curve was filed as active; note: series mostly up to about 51 µM)
Chain of Thyrotropin-releasing hormone receptor (Homo sapiens) (P34981 whole entry, looked up): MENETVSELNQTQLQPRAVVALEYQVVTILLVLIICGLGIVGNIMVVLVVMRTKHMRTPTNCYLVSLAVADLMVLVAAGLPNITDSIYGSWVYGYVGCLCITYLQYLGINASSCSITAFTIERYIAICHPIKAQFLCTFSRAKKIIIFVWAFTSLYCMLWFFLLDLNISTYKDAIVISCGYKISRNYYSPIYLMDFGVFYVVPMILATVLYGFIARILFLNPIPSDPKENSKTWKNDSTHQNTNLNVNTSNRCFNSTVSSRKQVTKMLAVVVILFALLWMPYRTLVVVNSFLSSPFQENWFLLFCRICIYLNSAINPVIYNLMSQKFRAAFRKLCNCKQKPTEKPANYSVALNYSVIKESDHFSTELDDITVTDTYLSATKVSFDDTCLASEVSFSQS
In short: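 Antagonism is measured as suppression of the calcium response to 1 nM TRH in TRHR-HEK293 cells that have been dye-loaded for 2 h at 37 °C after overnight plating. Each compound is tested at 15 concentrations in triplicate.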

[11] = target: Thyrotropin-releasing hormone receptor (Homo sapiens) (UniProt P34981); test: qHTS assay to identify small molecule agonists of the thyrotropin-releasing hormone receptor (TRHR) signaling pathway (AID 1346891; calls by dose curve; note: series mostly up to about 58 µM)
In short: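 TRHR-expressing HEK293 cells were plated 18 h at 37 °C/5% CO2, loaded with calcium dye 2 h at 37 °C, then given compound in DMSO; fluorescence was read kinetically for 3 min at 1 s intervals.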

[12] = Human pregnane X receptor (PXR) small molecule agonists, qHTS cell viability counter screen (AID 1346977); note: nearly all actives have a fitted effect of over 50% in size
In short: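 PXR-Luc HepG2 cells in medium with 5% charcoal-stripped FBS were pre-incubated 5hr, then exposed to compounds for 24hr at 37C. Viability was read in the same wells by CellTiter-Fluor fluorescence, reagent added after 23hr with a 1hr incubation.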

[13] = Caspase-3/7 induction in HepG2 cells by small molecules, qHTS assay (AID 1346978); note: nearly all actives have a fitted effect of over 15% in size
In short: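 Caspase-3/7 induction was measured by Caspase-Glo 3/7 luminescence (30 min, room temperature) after a 17 hr compound exposure of wild-type HepG2 cells seeded at 2,000 per well and pre-incubated 5 hr.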

[14] = Caspase-3/7 induction in CHO-K1 cells by small molecules, qHTS cell viability counter screen (AID 1346979); note: nearly all actives have a fitted effect of over 35% in size
In short: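 Wild-type CHO-K1 cells were seeded at 1,500 per well, rested 5hr at 37 C, then exposed to compounds in DMSO. After 16hr, CellTiter-Fluor reagent was added and fluorescence read 1hr later as the viability measure.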

[15] = Caspase-3/7 induction in CHO-K1 cells by small molecules, qHTS assay (AID 1346980); note: nearly all actives have a fitted effect of over 15% in size
In short: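 Luminescent Caspase-Glo 3/7 read (30min, room temperature) quantified apoptosis induction. Cells were wild-type CHO-K1, treated with compound for 17hr at 37 C and 5% CO2.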

[16] = target: Nuclear receptor subfamily 1 group I member 2 (Homo sapiens) (UniProt O75469); test: Human pregnane X receptor (PXR) small molecule agonists, qHTS assay (AID 1346982); note: nearly all actives have a fitted effect of over 35% in size
Chain of Nuclear receptor subfamily 1 group I member 2 (Homo sapiens) (O75469 whole entry, looked up): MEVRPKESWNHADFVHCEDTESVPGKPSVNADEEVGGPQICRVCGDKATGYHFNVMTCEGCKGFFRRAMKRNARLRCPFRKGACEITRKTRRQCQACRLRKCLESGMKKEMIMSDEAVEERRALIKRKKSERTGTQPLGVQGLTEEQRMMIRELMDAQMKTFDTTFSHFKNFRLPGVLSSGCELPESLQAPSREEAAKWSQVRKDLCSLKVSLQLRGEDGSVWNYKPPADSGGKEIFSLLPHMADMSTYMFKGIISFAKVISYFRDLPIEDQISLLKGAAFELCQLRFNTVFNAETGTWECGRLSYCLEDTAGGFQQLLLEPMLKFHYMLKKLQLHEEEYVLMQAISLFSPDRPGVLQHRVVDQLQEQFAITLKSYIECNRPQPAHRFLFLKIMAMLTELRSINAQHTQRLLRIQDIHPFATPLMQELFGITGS
In short: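 Cells: HepG2 stably carrying PXR-Luc. Medium held 5% charcoal-stripped FBS. Compounds in DMSO added after 5 hr plating, incubated 24 hr, then luminescence quantified with ONE-Glo.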

[17] = Caspase-3/7 induction in HepG2 cells by small molecules, qHTS cell viability counter screen (AID 1346981); note: series mostly up to about 92 µM; nearly all actives have a fitted effect of over 30% in size
In short: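 Cell viability is measured as a cytotoxicity counter screen alongside the Caspase-Glo 3/7 readout in identical wells. Wild-type HepG2 cells are treated with test compounds for 16 hr at 37 C before CellTiter-Fluor addition and a 1-hr incubation.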

[18] = target: Nuclear receptor subfamily 1 group I member 2 (Rattus norvegicus) (UniProt Q9R1A7); test: Rat pregnane X receptor (rPXR) activation by small molecules, qHTS assay (AID 1346983); details: rPXR luciferase reporter cells, One-Glo luminescence, 24 h; active compounds read high; note: nearly all actives have a fitted effect of over 20% in size
Chain of Nuclear receptor subfamily 1 group I member 2 (Rattus norvegicus) (Q9R1A7 whole entry, looked up): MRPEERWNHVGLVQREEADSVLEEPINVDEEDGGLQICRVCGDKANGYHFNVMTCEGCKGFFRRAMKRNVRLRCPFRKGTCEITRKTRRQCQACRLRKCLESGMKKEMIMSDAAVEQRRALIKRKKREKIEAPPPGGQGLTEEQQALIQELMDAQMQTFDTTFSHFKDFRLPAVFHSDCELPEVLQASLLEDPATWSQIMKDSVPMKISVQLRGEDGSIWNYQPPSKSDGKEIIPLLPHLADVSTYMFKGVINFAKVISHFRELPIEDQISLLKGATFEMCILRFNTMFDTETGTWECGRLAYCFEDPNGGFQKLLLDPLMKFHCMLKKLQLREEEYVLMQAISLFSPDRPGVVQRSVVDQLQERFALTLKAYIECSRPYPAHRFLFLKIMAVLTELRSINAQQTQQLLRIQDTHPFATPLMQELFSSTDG
In short: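 Luminescent readout (One-Glo luciferase, 30 min room temperature) followed 24 hr compound treatment at 37 C of rPXR cells plated 2,000 per well and preincubated 5hr; qHTS format with compounds delivered in DMSO.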

[19] = target: Nuclear receptor subfamily 1 group I member 2 (Homo sapiens) (UniProt O75469); test: Human pregnane X receptor (PXR) activation by small molecules, qHTS assay (AID 1346985); note: nearly all actives have a fitted effect of over 40% in size
In short: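 DPX-2 cells (HepG2 co-transfected with a PXR response element and a CYP3A4-promoter luciferase construct) were seeded at 2,000 per well, rested 5 hr at 37C, then exposed to DMSO-dissolved compounds for 24 hr. Activation was read as luciferase luminescence.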
% is set by controls: 0 for no effect and ±100 for the full control effect.

CC1COc2ccccc2N1 (stereo unspecified)
inactive: outcome [1] | Potency [2] | Potency [3] | Potency [4] | Potency [5] | Potency [6] | outcome [7] | outcome [8] | outcome [9] | outcome [10] | outcome [11] | Potency [12] | Potency [13] | Potency [14] | outcome [15]

Cc1cccc2nccnc12
inactive: outcome [1] | Potency [2] | Potency [3] | Potency [4] | Potency [5] | Potency [6] | outcome [7] | outcome [8] | outcome [9] | outcome [10] | outcome [11] | Potency [12] | Potency [13] | Potency [14] | outcome [15] | Potency [16]

CCN(C)C(=O)Oc1cccc([C@H](C)N(C)C)c1
inactive: outcome [1] | Potency [2] | Potency [3] | Potency [4] | Potency [5] | Potency [6] | outcome [7] | outcome [8] | outcome [9] | outcome [10] | outcome [11] | Potency [12] | Potency [13] | Potency [14] | outcome [15] | Potency [17] | Potency [16] | max activation [18] 7.36% | Potency [19]

O=C(O)C(=O)Cc1ccccc1
inactive: outcome [1] | Potency [2] | Potency [3] | Potency [4] | Potency [5] | Potency [6] | outcome [7] | outcome [8] | outcome [9] | outcome [10] | outcome [11] | Potency [12] | Potency [13] | Potency [14] | outcome [15] | Potency [17] | Potency [16]

CC(CO)c1ccccc1 (stereo unspecified)
inactive: outcome [1] | Potency [2] | Potency [3] | Potency [4] | Potency [5] | Potency [6] | outcome [7] | outcome [8] | outcome [9] | outcome [10] | outcome [11] | Potency [12] | Potency [13] | Potency [14] | outcome [15] | Potency [17] | Potency [16]

CCCCNC1CC(C)(C)NC(C)(C)C1
inactive: outcome [1] | Potency [2] | Potency [3] | Potency [4] | Potency [5] | Potency [6] | outcome [7] | outcome [8] | outcome [9] | outcome [10] | outcome [11] | Potency [12] | Potency [13] | Potency [14] | Potency [17] | Potency [16]

C=COCCOCCOCCOC=C
inactive: outcome [1] | Potency [2] | Potency [3] | Potency [4] | Potency [5] | Potency [6] | outcome [7] | outcome [8] | outcome [9] | outcome [10] | outcome [11] | Potency [12] | Potency [13] | Potency [14] | outcome [15] | Potency [16]
